Laboratory results taken from PubChem BioAssay AID2320 (National Center for Advancing Translational Sciences (NCATS), 2010).
Results filed as inconclusive are left out. Where a call stands in place of a potency, no number is given. Calls of active or inactive are those of the source. Calls come from the whole dose curve.

Experiment: A qHTS for Small Molecule Inhibitors of Shiga Toxin (Confirmatory); note: nearly all actives have a fitted effect of over 75% in size
Conditions: Cell-based Shiga toxin protection reporter assay; series mostly up to 38.3 µM
Potency is the fitted concentration of half-maximal effect.

Compound	Potency
Cc1cc(C)nc(Sc2ccc3nnnn3n2)n1	28.3 µM (active)
Cc1nc(N2CCN(C(=O)c3ccco3)CC2)nc2c1C(=O)CCC2	6.34 µM (active)
CC(=O)c1cccc(NC(=O)c2ccc(NC(=O)CCS(=O)(=O)c3cccs3)cc2)c1	inactive
Cc1cc(C)c2c(n1)SCC(=O)N2CC(=O)Nc1ccc(C)c(C)c1	0.449 µM (active)
CC1CCC/C=C/C2CC(O)CC2C(O)/C=C/C(=O)O1 (stereo not drawn)	0.565 µM (active)
O=C(Nc1ccc(Cl)cc1)C1CCN(C(=O)c2cccs2)CC1	inactive
CCOc1ccc2nc(SCC(=O)NC3CCCCC3)[nH]c2c1	inactive
COc1ccccc1CNc1nc2ccccc2n1CCN1CCCCC1	inactive
COc1ccc(N2CCN(Cc3csc(C)c3-c3ccc(C)cc3)CC2)cc1	inactive
CC(=O)c1ccc(NC(=O)C(C)Sc2nnc(C3CCCCC3)o2)cc1 (stereo not drawn)	inactive
O=C(NCCN1C(=O)S/C(=C\c2ccc(Cl)cc2)C1=O)c1ccc(F)c(S(=O)(=O)N2CCOCC2)c1	6.34 µM (active)
COc1ccccc1CNC(=O)c1csc2c1CCCC2	10 µM (active)
N=c1c(S(=O)(=O)c2ccc(Cl)cc2)cc2c(=O)n3ccccc3nc2n1C1CCCCC1	inactive
CCN1CCN(Cc2nnc(-c3ccc(C)cc3)o2)CC1	inactive
Cc1ccc(-c2csc(NC(=O)c3ccc(C)o3)n2)cc1	0.0318 µM (active)
O=C(CCS(=O)(=O)c1cccs1)Nc1ccc(C(=O)NCc2cccs2)cc1	inactive
COc1ccc(NC(=O)CSc2nccn2-c2cccc(OC)c2)cc1	inactive
O=C(Nc1ccccc1)c1ccccc1O	14.2 µM (active)
Cc1cc(NC(=O)/C=C/c2ccc(Br)cc2)no1	8.95 µM (active)

Compound	Potency
Fc1ccccc1N=C1Nc2cccc3cccc1c23	inactive
O=C(Cc1c[nH]c2ccccc12)NCc1ccc(Cl)cc1	inactive
O=C(CN1CCN(c2ncc(C(F)(F)F)cc2Cl)CC1)NC(=O)NCc1ccccc1	inactive
Cc1c(NC(=O)c2ccc3c(c2)OCO3)cccc1-c1nc2ccccc2o1	20 µM (active)
COc1ccccc1-n1cnnc1SCC(=O)Nc1ccccc1	22.5 µM (active)
Cc1sc(NC(=O)COc2cccc(-n3cnnn3)c2)c(C#N)c1C	inactive
CCc1ccc(C(=O)c2oc3nc(C)cc(C)c3c2N)cc1	5.04 µM (active)
CCCC(=O)Nc1cnc(NC(=O)c2cccc(F)c2)cc1C	0.711 µM (active)
CC1CC(C)CN(C(=O)C(NS(=O)(=O)c2ccc(Br)s2)c2ccccc2)C1 (stereo not drawn)	2.25 µM (active)
CCCc1cc(=O)oc2cc(C)cc(OCC(=O)NCc3ccccn3)c12	inactive
CCCCOC(=O)c1ccc(N=Nc2c(C)c(C#N)c(O)[nH]c2=O)cc1	15.9 µM (active)
N#Cc1ccc(N=c2ssnc2Cl)cc1	inactive
Cc1ccc2c(c1)N(CC(=O)N1CCCC1)C(=O)CO2	inactive
CSc1nc(SCCO)c2sc3nc(-c4ccco4)c4c(c3c2n1)CC(C)(C)OC4	inactive
CC(=O)N/C(=C\c1ccccc1)C(=O)Nc1ccccc1C	0.0798 µM (active)
Nc1cc(N)nc(SCC(=O)Nc2ccc(Br)cc2Cl)n1	11.3 µM (active)
COCCCn1c(SCC(=O)OC2CCCCC2)nnc1-c1cccs1	inactive
Cc1ccc2c(CN3CCCCC3C)cc(=O)oc2c1C (stereo not drawn)	0.01 µM (active)
CCc1nc2ccccc2c(=O)n1NCCc1ccccc1	inactive
